# TDP-43 yeast inh: TDP-43 toxicity inhibition in yeast | TDP-43 expressing yeast growth rescue, BacTiter-Glo, 24 h | Potency, µM (series often up to 46.1 µM), for inactives: top-dose growth rescue (activation), hits mostly activators | 410,000 compounds, 1.8% hits | AID 652104; also: potency is read from the fitted curve at half-maximal effect; % of control where 0% means no effect; nearly all actives have a fitted effect of over 50% in size
#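 Yeast expressing TDP-43 (pregrown in raffinose, seeded at OD600=0.02 in galactose medium) exposed to compounds 24 hr at 30 deg C. Growth read by BacTiter-Glo luminescence; rescue of toxicity appears as increased signal.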
# aSyn yeast inh: alpha-synuclein toxicity inhibition in yeast; AID 652106; 370,000 compounds, 0.14% hits; Potency, µM (doses to about 46.1 µM), without a hit: top-dose growth rescue (activation), actives largely listed as activators; Yeast expressing alpha-synuclein, growth rescue, BacTiter-Glo, 24 h; also: potency is read from the fitted curve at half-maximal effect; % of control where 0% means no effect; nearly all actives have a fitted effect of over 65% in size
#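 Screening used galactose-induced yeast with toxic alpha-synuclein levels, exposed to compound for 24 hr at 30 deg C. Cell growth, read with BacTiter-Glo luminescence, gave the measured signal.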
# CCT modulator: cytosolic chaperonin activity modulation | purified chaperonin ATPase assay, HTRF ADP detection, 30 min | 360,000 compounds, 0.3% hits | activity change, % (test concentration not listed), hits read low | AID 651819; in the data active = activity change below about -30%; also: % is scaled to controls: 0 for no effect and ±100 for the full control effect
#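 We incubate TRiC, 40 or 20 nM final, with library compounds at 76 uM and 10 uM ATP for 30 min at 37 °C. ADP formed is detected with Transcreener HTRF reagents after 30 min at room temperature.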
# FUS yeast rescue: rescues growth of FUS-expressing yeast | Potency, µM (series often up to 76.6 µM), most hits filed as activators | 390,000 compounds, 0.24% hits | S. cerevisiae FUS-expressing, growth rescue, OD600, 24 h;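 also: potency is read from the fitted curve at half-maximal effect; plate controls were DMSO vehicle for no effect and reference control for full effect; nearly all actives have a fitted effect of over 55% in size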
#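 Steps: raffinose overnight preculture; dilution to OD 0.005 in 2% galactose minimal medium; compound addition (concentration series); 24hr at 30C, 99% humidity; absorbance read at 600 nm.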
# Mm-Cpn inhibitor: M. maripaludis TRiC chaperonin inhibition; purified Mm-Cpn ATPase, ADP Transcreener TR-FRET; Potency, µM (series often up to 76.9 µM), for inactives: at the highest dose activity, negative = inhibition, actives largely listed as inhibitors; 330,000 compounds, 0.031% hits; AID 504842; also: potency is read from the fitted curve at half-maximal effect; % is scaled to controls: 0 for no effect and ±100 for the full control effect; nearly all actives have a fitted effect of over 80% in size
#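 Eu-cryptate anti-ADP/ADP-d2 competition gives a ratio inversely related to ADP. Enzyme at 25 nM was pre-exposed to compound for 10 min, then given 10 uM ATP for 30 min, 37°C throughout.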
# Abeta yeast res: compounds reversing amyloid beta toxicity in yeast; yeast expressing A-beta42, growth rescue, OD600, 48 h; response scale: 0% DMSO, 100% iron-clioquinol control; 410,000 compounds, 0.063% hits; Potency, µM (titrated, usually from 46.1 µM), usual class: activators; also: potency is read from the fitted curve at half-maximal effect; nearly all actives have a fitted effect of over 55% in size
#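 Yeast A-beta toxicity model in growth medium with pinned compounds, 48 h at 30 C; growth read as absorbance at 600 nm. Normalized to FeCl3/clioquinol equimolar mix (positive) and DMSO (negative).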
# * hit, by the source's call; i = inactive; ? = inconclusive; . = not tested or not shown; [ ] = another dose, or the depositor's remark. In the library only some 2.3% were active in any assay of this set; here they are far more common. Unless noted, calls follow the shape of the dose curve; as a rule, active = well fitted curve in the direction sought with a large enough effect; inconclusive = small, poorly fitted or top-dose-only effect, or another doubt; inactive = no such curve, though single readings can be large; an effect the other way counts as inactive or inconclusive.
SMILES,TDP-43 yeast inh,aSyn yeast inh,CCT modulator,FUS yeast rescue,Mm-Cpn inhibitor,Abeta yeast res
C#CCOCCOCCOCCNc1nc(N2CCN(C(=O)[C@H]([C@@H](C)CC)n3cc(CCCCN)nn3)CC2)nc(N2CCN(C(=O)[C@H](Cc3ccc(O)cc3)n3cc(CCO)nn3)CC2)n1,.,.,.,i,.,.
S=c1nc(-c2cc(Cl)ccc2Cl)[nH][nH]1,?,-2.2%,0.1,i,-24.2%,17.8µM*
Cc1ccc2c(c1)[C@H]1OCC[C@H]1[C@@H](c1ccncc1)N2,7.9%,-11.5%,-0.8,i,2.8%,i
Cc1cc(Nc2cccc(Cl)c2)nc2ccc(NC(=O)c3ccc(F)cc3Cl)cc12,20µM*,.,.,?,.,i
Cc1ccc(S(=O)(=O)N2CCN(c3nc(-n4cccn4)nc4ccccc34)CC2)cc1,.,6.5%,.,.,.,.
O=[N+]([O-])c1ccccc1SNc1ccccc1,12.6µM*,17.5%,1.0,i,.,i
CCCN(C(=O)c1ccco1)c1nnc(-c2ccccc2C)s1,12.6µM*,-17.9%,1.9,i,-0.1%,i
CCCC(=O)c1cc(F)c(N2CCN(CCC#N)CC2)cc1C,1.8%,0.6%,-0.2,i,-0.9%,i
Cc1ccc(C(=O)c2cc([N+](=O)[O-])ccc2N2CCOCC2)cc1,35.5µM*,14.4%,1.1,.,1.0%,i
CCOC(=O)N1CCN(C(=O)CN(C2CCCCC2)S(=O)(=O)c2ccc(C)cc2)CC1,?,3.6%,0.5,i,0.2%,i
CN1C(=O)c2cc(NC(=O)C3CCOCC3)ccc2OC[C@@H]2O[C@@H](CC(=O)NCc3ccccc3F)CC[C@@H]21,.,.,.,i,.,.
COc1cc(C(O)c2nc(-c3csc4ccccc34)cs2)ccc1F (stereo not given),20µM*,?,-1.8,i,.,?
CCCCCCCC/C=C\CCCCCCCC(=O)NCCc1ccc(O)c(O)c1,22.4µM*,?,-14.8,?,-2.3%,i
CSc1ccc(NC(=O)C2(C)CCN2C(=O)c2sccc2C)cc1 (stereo not given),35.5µM*,1.8%,1.5,i,.,i
Cc1ccccc1N1CCN(C(=O)C2CCC(=O)N(C3CCCC3)C2)CC1 (stereo not given),-2.8%,0.4%,-0.8,i,-0.9%,i
CCCCn1cnc2c(SCc3ccccc3F)nc(N)nc21,17.8µM*,7.0%,2.0,.,.,i
COc1ccc(-c2nc3cccc(C)n3c2Nc2ccc(C)cc2)cc1,.,-15.9%,.,.,.,.
O=C(Nc1ccccn1)c1ccc(COc2ccccc2Cl)o1,22.4µM*,-9.3%,-3.3,i,1.3%,i
CCN(C(=O)c1ccc2c(=O)n3c(nc2c1)CCCCC3)c1cc(C)ccc1C,9.4%,.,.,i,.,i
O=C(c1cc(-c2ccncc2)nc2ccccc12)N1CCN(c2ccccc2O)CC1,-14.3%,-19.6%,-0.9,17.8µM*,-11.4%,i
COC(=O)C(C[N+](=O)[O-])C1=C(O)CC(C)(C)CC1=O (stereo not given),.,.,.,i,.,.
Oc1ccc(Cc2ccccc2Cl)c(O)c1,12.6µM*,3.9%,0.0,i,.,i
O=C(NCCCN1CCOCC1)C(=O)NCC1OCCN1S(=O)(=O)c1ccc(Br)cc1 (stereo not given),-13.0%,-1.1%,-1.1,.,1.7%,i
CN1/C(=C/C(=O)c2nc(S(C)(=O)=O)ncc2Cl)C(C)(C)c2ccccc21,12.6µM*,4.1%,-0.9,.,-4.8%,i
O=C(COc1ccc(-c2nnco2)cc1)NC1CCCc2ccccc21 (stereo not given),20µM*,1.3%,-1.2,i,1.3%,i
SMILES,TDP-43 yeast inh,aSyn yeast inh,CCT modulator,FUS yeast rescue,Mm-Cpn inhibitor,Abeta yeast res
Clc1ccc2c(Cl)cc[n+](CCC3CCCCC3)c2c1,.,-4.0%,.,.,.,.
Brc1ccc(-c2csc(N3CCNCC3)n2)cc1,.,.,.,i,.,.
COc1cc(C)ccc1S(=O)(=O)NC(=O)C1(C)CCN1C(=O)C1(c2ccc(Cl)cc2)CCC1 (stereo not given),28.2µM*,-1.2%,-1.6,i,.,i
Cc1cc(NS(=O)(=O)c2ccc(NS(=O)(=O)c3ccc(Br)cc3)cc2)no1,13.7%,6.2%,-1.4,i,0.8%,i
Cc1cc(NS(=O)(=O)c2ccc(CC(C)C)cc2)no1,17.8µM*,1.9%,-0.6,i,0.6%,i
O=c1[nH]c(=O)n(C(c2ccccc2)(c2ccccc2)c2ccccc2)cc1N(CCO)CCO,20µM*,18.4%,-0.8,.,.,i
O=[N+]([O-])c1ccc(SNc2ccccc2)c([N+](=O)[O-])c1,?,-0.3%,-3.1,.,.,i
O=C(Nc1nnc(C2CC2)o1)c1ccc(S(=O)(=O)N2CCCCC2)cc1,7.8%,?,-1.5,i,-1.2%,?
CSc1ncnc2c1cnn2-c1ccc(C)cc1C,17.8µM*,-7.8%,-3.4,i,-0.7%,i
CCC1CN(C(=O)N2CCC(C(=O)NCc3ccc(OC)cc3OC)CC2)c2cc(C)ccc2O1 (stereo not given),1.3%,.,.,?,.,i
O=C(O)c1ccccc1N1C(=O)c2cccc3cccc(c23)C1=O,-10.2%,1.6%,-8.0,i,0.6%,i
COc1nc(C#N)nc(N2CCCCC2)n1,.,-0.6%,.,.,.,.
CS(=O)(=O)c1oc(-c2ccc(F)cc2)nc1S(=O)(=O)c1ccc(Cl)cc1,0.0%,.,.,i,.,i

# High-throughput results deposited in PubChem by National Center for Advancing Translational Sciences (NCATS).
